According to PubChem BioAssay AID2501 (Southern Research Specialized Biocontainment Screening …, 2010):
In all, about 2,200 compounds went through this assay and about 1,200 (55%) were called active. No cut-off is given here; in the data, nearly all actives have IC50 up to about 92 µM. So high a share suggests a set chosen from earlier hits. The list shows a part of the results.

Test: counter assay for TAg ATPase ADP read-out – biochemical, ADP-Hunter, fluorescence, counter-screen (AID 2501);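 note: purified T antigen ATPase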;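 for inhibition: 0% = enzyme with vehicle and 100% = reference inhibitor wells; higher means more inhibition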
Settings: series mostly up to 100 µM; inhibition: at the top concentration
With `COc1ccc(CC(O)COS(N)(=O)=O)cc1` (centres undefined) the “inhibition” value was -27.6% (inactive).
In the case of `Cn1c2ccccc2c2nnc(SCC(=O)Nc3cccc(C(=O)O)c3)nc21`, the “inhibition” value was -13.3% (inactive).
In the case of `Nc1ccc2nc(CCCCCCCCc3nc4ccc(N)cc4[nH]3)[nH]c2c1`, the IC50 was 6.38 µM (active).
With `CC1(C)Nc2ccc(O)cc2-c2c1ssc2=S` the IC50 was 14.6 µM (active).
In the case of `CC(/C=C1\SC(=S)N(CCCC(=O)Nc2ccc(C(=O)O)c(O)c2)C1=O)=C\c1ccccc1`, the “inhibition” value was -5.4% (inactive).
With `O=S(=O)(c1ccc(NC(=S)N2CCN(c3ccc(O)cc3)CC2)cc1)N1CCOCC1` the IC50 was 4.49 µM (active).
With `COc1cnc(-c2ccccn2)nc1Oc1ccc(Cl)c2ccccc12` the “inhibition” value was -37.7% (inactive).
In the case of `N#C/C(=C\c1ccc(O)c(O)c1)C(=O)N1CCc2ccccc21`, the IC50 was 9.2 µM (active).
With `O=C(O)C1=CC(=C(c2ccc(O)c(C(=O)O)c2)c2ccc(O)c(C(=O)O)c2)C=CC1=O` the “inhibition” value was 2.97% (inactive).
In the case of `CCOC(=O)c1c(C)n(C)c2ccc(OCC(O)CN(CC)CC)cc12` (centres undefined), the “inhibition” value was -25.9% (inactive).
In the case of `CSc1nc(O)c(C(c2ccc(OC(C)C)cc2)c2c(O)nc(SC)[nH]c2=O)c(=O)[nH]1`, the “inhibition” value was -0.04% (inactive).
For `CC(C)Cn1c(N)c(C(=O)COC(=O)c2cc(-c3ccco3)nc3ccccc23)c(=O)n(C)c1=O`, the “inhibition” value was -29.7% (inactive).
With `COc1ccc(/C=C2\C(=O)ON=C2c2ccccc2)cc1` the “inhibition” value was 14.8% (inactive).
With `CCOC(=O)C1=C(N)n2c(s/c(=C\c3ccco3)c2=O)=C(C(=O)OCC)C1c1ccco1` (centres undefined) the “inhibition” value was -0.39% (inactive).
With `COc1ccc(C2C3=C(N=C4SCC(=O)N42)c2ccccc2CC3)cc1` (centres undefined) the “inhibition” value was 1.79% (inactive).
With `Cc1ccccc1C(=O)Nc1nnc(CC(=O)N/N=C/c2cn(Cc3ccccc3)c3ccccc23)s1` the “inhibition” value was -25.4% (inactive).
In the case of `CC(=O)N1CCN(c2ccc(NCc3cccc4ccccc34)cc2)CC1`, the IC50 was 4.52 µM (active).
For `COc1cc(/C=N/NC(=O)c2c(-c3ccccc3)noc2C)ccc1O`, the IC50 was 4.78 µM (active).
In the case of `O=C(CCN1C(=O)/C(=C\c2ccco2)SC1=S)Nc1ccc(C(=O)O)c(O)c1`, the “inhibition” value was -4.22% (inactive).
For `O=C1c2ccccc2S(=O)(=O)c2cc(C(=O)N3CCC(N4CCCC4)CC3)ccc21`, the “inhibition” value was -33.2% (inactive).
With `CCCOc1ccccc1/C=C1\SC(N2CCCCC2)=NC1=O` the “inhibition” value was 29.5% (inactive).
With `CC(OC(=O)c1ccccc1C(=O)N(C)c1ccccc1)C(=O)Nc1ccc(C(N)=O)cc1` (centres undefined) the “inhibition” value was 14.8% (inactive).
With `Oc1cc(O)c2c(c1)O[C@H](c1ccc(O)c(O)c1)[C@@H](O)C2` the IC50 was 11.9 µM (active).
With `COc1cc(/C=C2/C(=O)NN(c3ccc(Cl)cc3)C2=O)ccc1OC(=O)c1ccco1` the IC50 was 80 µM (active).
With `COc1ccc(C2CC(=O)N3CN(c4ccc(C)c(Cl)c4)CSC3=C2C#N)cc1` (centres undefined) the “inhibition” value was 24.2% (inactive).
For `NN/C(=C\[N+](=O)[O-])Nc1ccc(Cl)cc1`, the “inhibition” value was -17% (inactive).
With `Cc1cc(C)c2c(CCl)cc(=O)oc2c1` the “inhibition” value was 0.16% (inactive).
In the case of `O=C1c2ccccc2C(Nc2ccccc2F)N1c1cccnc1` (centres undefined), the “inhibition” value was -3.26% (inactive).
In the case of `C/C(CC(=O)Nc1ccc(N(C)C)cc1)=N\NC(=O)c1ccncc1`, the IC50 was 7.2 µM (active).
In the case of `O=C(c1ccc(-c2ccccc2Cl)s1)N1CCOCC1`, the “inhibition” value was 1.32% (inactive).
With `COc1ccc2[nH]c3c(=O)n(CCCCC(=O)NCCN4CCCC4)c(=S)[nH]c3c2c1` the IC50 was 6.28 µM (active).
For `Cc1[nH]c2ccccc2c1-c1csc(NC(=O)CSCC(=O)O)n1`, the IC50 was 14.6 µM (active).
With `O=C(c1cccc(F)c1)N1CCC(N2CCOCC2)CC1` the “inhibition” value was 0.59% (inactive).
With `CSC1=NSC2=NC(=O)/C(=C\c3coc4ccccc4c3=O)C(=N)N12` the “inhibition” value was 18.9% (inactive).
With `O=C(N/N=C/c1ccc(OC(=O)c2ccco2)cc1)c1ccc[n+]([O-])c1` the IC50 was 41.7 µM (active).
With `COc1ccc(NC2CCCN(C(=O)c3ccc(OC)cc3OC)C2)cc1` (centres undefined) the IC50 was 3.38 µM (active).
In the case of `Cc1nc2cc(NCc3nc4ccccc4n3Cc3ccccc3)ccc2n1C`, the “inhibition” value was 26.8% (inactive).
In the case of `COc1cc(C(=O)N/N=C2\CCS(=O)(=O)c3ccc(F)cc32)cc(OC)c1OC`, the “inhibition” value was 2.72% (inactive).
For `COc1cccc(CC2(CO)CCCN(Cc3sc(N4CCCC4)nc3Cl)C2)c1` (centres undefined), the “inhibition” value was -4.63% (inactive).
In the case of `CCc1ccc(OCc2nnc(SCC(=O)Nc3cccc(C(=O)N4CCOCC4)c3)o2)cc1`, the “inhibition” value was -25.4% (inactive).
In the case of `O=C(NC(=S)N1CCN(c2ccc(O)cc2)CC1)c1cccs1`, the IC50 was 5.56 µM (active).
With `Cc1ccc2cn[nH]c2c1N` the IC50 was 6.68 µM (active).
For `Cc1ccc(N=c2oc3cc(O)ccc3cc2C(N)=O)cc1`, the IC50 was 17.1 µM (active).
With `CC(=O)NS(=O)(=O)c1ccc(NC(=S)NC(=O)Cc2ccccc2)cc1` the “inhibition” value was 20.9% (inactive).
With `O=C(CCSc1ccccc1)Nc1ncccn1` the “inhibition” value was 19.5% (inactive).
For `CC(C)c1ccc(S(=O)(=O)N2CCN(CC(=O)c3ccc(O)c(O)c3)CC2)cc1`, the IC50 was 5.79 µM (active).
With `O=[N+]([O-])c1cccc(S(=O)(=O)N/N=C/c2ccc(O)cc2)c1` the IC50 was 5.86 µM (active).
In the case of `CN(C)CCNC(=O)C(=O)Nc1ccc2c(c1)N(S(=O)(=O)c1cccs1)CCC2`, the “inhibition” value was -3.08% (inactive).
In the case of `CCc1cc(=O)oc2cc(OCC(N)=O)c(Cl)cc12`, the “inhibition” value was 10.5% (inactive).
With `CCc1cccc2c(C(=O)CN3C(=O)NC(C)(c4cccc5ccccc45)C3=O)c[nH]c12` (centres undefined) the “inhibition” value was -8% (inactive).
In the case of `CCCCN(CC)Cc1ccc(CNC(=S)Nc2ccc(C)cc2Cl)o1`, the “inhibition” value was 13.6% (inactive).
With `O=C1CCCC2=C1C(c1ccc(Br)cc1)c1c([nH]c(=S)[nH]c1=O)N2` (centres undefined) the IC50 was 92 µM (active).
With `Oc1ccc(-c2nc(-c3ccc(O)c(O)c3)cs2)cc1` the IC50 was 17.4 µM (active).
In the case of `CC(C)c1ccc(S(=O)(=O)N2CCN(CCC(=O)Nc3ccc(N(C)C)cc3)CC2)cc1`, the IC50 was 12 µM (active).
In the case of `CCOc1ccc(NCc2cccn2-c2nnc(N3CCC(C(=O)NCCCN4CCCCC4CC)CC3)s2)cc1` (centres undefined), the IC50 was 5.76 µM (active).
For `Cn1c(SCC(=O)N/N=C/c2ccc(O)c(O)c2)nc2ccccc21`, the IC50 was 6.12 µM (active).
With `C=CCn1c(SCC(=O)c2ccc(O)c(O)c2)nnc1-c1ccccc1OC` the IC50 was 10.2 µM (active).
With `O=C(/C=C/c1ccco1)Nc1cccc(C(=O)Nc2ccccc2C(=O)O)c1` the “inhibition” value was -24.9% (inactive).
In the case of `CCc1cc(C(=O)N/N=C/c2ccc(O)cc2)c2ccccc2n1`, the IC50 was 2.69 µM (active).
With `Cc1ccc(NC(NC(=O)Cc2ccccc2)C(Cl)(Cl)Cl)cc1` (centres undefined) the “inhibition” value was -24.6% (inactive).
For `COC(=O)c1[nH]c2ccc(Br)cc2c1NC(=O)Oc1ccccc1`, the “inhibition” value was 22.8% (inactive).
In the case of `CCN(CC)c1ccc(NC(=O)COC(=O)c2cccs2)cc1`, the IC50 was 7.51 µM (active).
In the case of `Cc1ccc(C)n1Cc1ccc(C(=O)O)cc1`, the “inhibition” value was -19.6% (inactive).
In the case of `CN1CCN(S(=O)(=O)c2ccc3c(c2)NC(=O)C2CCCN32)CC1` (centres undefined), the “inhibition” value was -7.97% (inactive).
In the case of `COc1cc(/C=C/C(=O)OCC(=O)N2CC(=O)Nc3ccccc32)ccc1O`, the IC50 was 6.1 µM (active).
For `CN(C)c1ccc(N2CC(C)(C)C2=O)cc1`, the IC50 was 3.63 µM (active).
With `CCc1nc(SCC(=O)Nc2ccc(N(C)C)cc2)n[nH]1` the IC50 was 6.73 µM (active).
In the case of `Cc1cccc(-n2c(O)c(C=Nc3ccc(O)cc3)c3ccccc3c2=O)n1`, the IC50 was 3.7 µM (active).
With `COC1=CC(=O)C(O)=C(CCCCCCC/C=C/CCCCCCCC2=C(O)C(=O)C=C(OC)C2=O)C1=O` the “inhibition” value was -44.9% (inactive).
In the case of `O=c1[nH]c(=S)[nH]c2[nH]c(=S)[nH]c12`, the IC50 was 52.7 µM (active).
With `COc1ccc(OC)c(-c2c3cc(O)c(=O)cc-3oc3cc(O)c(O)cc23)c1` the “inhibition” value was -162% (inactive).
In the case of `CCOc1cc(/C=N/NC(=O)N/N=C/c2ccc(O)c(OCC)c2)ccc1O`, the IC50 was 2.03 µM (active).
In the case of `COCCN=C1Sc2nc3c(C)cccc3cc2CN1Cc1ccco1`, the IC50 was 13.7 µM (active).
For `Cc1cc(Cl)ccc1OCCn1cncn1`, the “inhibition” value was 16% [at 50 µM] (inactive).
In the case of `COc1ccc(NN=Nc2nc3c([nH]2)c(=O)n(C)c(=O)n3C)cc1`, the IC50 was 25.4 µM (active).
With `CN(C)c1ccc(NC(=O)CSc2nnc(-c3cnccn3)n2C)cc1` the IC50 was 7.11 µM (active).
With `CC(C)(C)n1nnnc1C(c1ccncc1)N1CCN(c2ccc(O)cc2)CC1` (centres undefined) the IC50 was 6.75 µM (active).
For `CCCSC1=N/C(=C\C=C\c2ccco2)C(=O)S1`, the “inhibition” value was 13.2% (inactive).
With `CCOc1cc(/C=C2/N=C(C)C(C(=O)OC)=C2O)ccc1O` the IC50 was 3.91 µM (active).
With `COc1cc(/C=N/NC(=O)C2COc3ccccc3O2)ccc1O` (centres undefined) the IC50 was 3.2 µM (active).
With `COc1cc(OC)c(-c2c3cc(O)c(=O)cc-3oc3cc(O)c(O)cc23)cc1OC` the IC50 was 7.14 µM (active).
In the case of `Oc1ccc(N=Cc2ccc(O)c(O)c2)cc1`, the IC50 was 2.65 µM (active).
For `Oc1ccc2[nH]ccc2c1`, the IC50 was 2.23 µM (active).
In the case of `NC(=S)N=Nc1ccc(NN=C(N)N)cc1`, the IC50 was 6.85 µM (active).
With `CC(Cc1ccc(O)c(O)c1)C(C)Cc1ccc(O)c(O)c1` (centres undefined) the IC50 was 22.3 µM (active).
With `O=c1c(C(c2c(O)nc3n(c2=O)CCS3)c2cccc3ccccc23)c(O)nc2n1CCS2` the IC50 was 20.9 µM (active).
For `O=C(CCn1cnc2ccccc21)N/N=C/c1ccc(O)cc1`, the IC50 was 7.9 µM (active).
For `COc1ccccc1-n1c(-c2cc(-c3ccco3)[nH]n2)n[nH]c1=S`, the “inhibition” value was 27.2% (inactive).
With `Oc1ccc(-c2csc(Nc3ncccn3)n2)cc1O` the IC50 was 10.2 µM (active).
With `CCCCCCN=C(C)c1ccccc1O` the “inhibition” value was -32.1% (inactive).
With `CCN(CC)c1ccc(NC(=O)c2ccco2)cc1` the IC50 was 4.57 µM (active).
In the case of `COc1ccc(S(=O)(=O)Nc2c(O)ccc3ccccc23)cc1OC`, the IC50 was 54.9 µM (active).
With `CCCC[C@@H]1CN=C(N)N1CCc1cc(C(F)(F)F)cc(C(F)(F)F)c1` the “inhibition” value was 16.9% (inactive).
With `O=C(Nc1ccc(CN2CCOCC2)cc1)c1ccc(N2CCCC2)c([N+](=O)[O-])c1` the “inhibition” value was -12.7% (inactive).
With `Oc1ccc(Nc2nc(Cl)nc(NCc3ccco3)n2)cc1` the IC50 was 6.71 µM (active).
With `Cc1ccc([C@@H]2[C@@H]3C(=O)N(c4ccccc4)C(=O)[C@@H]3[C@]3(C)C(=O)N(Cc4ccccn4)CC(=O)N23)o1` the “inhibition” value was -36.8% (inactive).
In the case of `CCN(CC)c1ccc(NC(=O)COC(=O)COc2ccccc2[N+](=O)[O-])cc1`, the IC50 was 6.35 µM (active).
For `C=CCN1CCN(C(=O)c2c(-c3ccccc3)noc2C)CC1`, the “inhibition” value was -17.8% (inactive).
With `NC(=O)/C(=C/c1ccco1)C(N)=S` the “inhibition” value was 23.5% (inactive).
